Hits are enriched below; roughly 3.1% of the tested compounds scored in any of these assays.
HSF1 inhib = HSF1 inhibition | activity change, negative = inhibition, % at 7.5 µM (by protocol) | 300,000 tested, 0.77% active | AID 2098 | NIH3T3-HGL HSE-luciferase, MG132-induced, luminescence 8 h; active compounds read low;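 active = more than half of replicate wells show activity change below -50%, luminescence cut by over half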;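 also: luciferase reports HSF-1 transcriptional activity via heat shock element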
HIF activator = HIF pathway transcriptional activation | AID 1910 | U2OS HRE-luciferase reporter, luminescence; normalized: DMSO 0%, desferrioxamine 100% | activation, % at 7.5 µM (by protocol) | 300,000 tested, 0.32% active;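 active = mean activation of at least 10% of the iron chelator positive control signal, with at least half of replicates also reaching 10%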
HSF-1 act = increases HSF-1 driven luciferase reporter signal | NIH3T3-HGL HSF-1 luciferase reporter, MG132, 8 h; 100% = twice DMSO control signal | 300,000 tested, 1.7% active | activation, % at 9 µM;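 active = mean replicate activation of at least 50% with a set share of replicates each reaching 50%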
ARNT-TACC3 inh = disrupts binding between human ARNT and TACC3; AlphaScreen His-ARNT PAS-B/GST-TACC3 binding, luminescence; TACC3 fragment carries E629A point mutation; inhibition, % at 9.99 µM; 390,000 tested, 0.66% active; AID 623870;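 active = mean inhibition of replicates at least 50% and at least half of replicates each reaching 50%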
HSP90 refold inh = HSP90 refolding inhibition in rabbit reticulocyte lysate; 290,000 tested, 0.91% active; luciferase refolding luminescence, 3 h; inhibition, % at 5.6 µM;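 active = inhibition above the screen-wide mean plus 3 SD, computed separately per campaign, cut at about 16% in these data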;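 also: inhibitors lower the luminescence because luciferase stays unfolded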
Each line names hits and unclear results; the compound was inactive in the other large screens.

C/C(=N\NC(=O)c1ccoc1C)c1cccc2ccccc12	HSF-1 act 57.3 (no result: ARNT-TACC3 inh)
COCCn1c(C)cc(C(=O)COC(=O)c2ccc(N3CCCC3=O)cc2)c1C	none
Cc1cc(/C([O-])=C(/C(=S)Nc2ccccc2)[n+]2ccccc2)c(C)n1-c1ccccc1	HSF1 inhib -60.6
O=C(c1cc2cc(Br)ccc2[nH]1)N1CCc2ccccc21	none
CCn1cc(C(=O)NCC(OC)OC)c(=O)c2cc(S(=O)(=O)N3CCCC3)ccc21	none
C[C@@H]1CN([C@H](C)CO)C(=O)c2cc(-c3ccccc3)cnc2O[C@@H]1CN(C)Cc1cccnc1	none (no result: HSF1 inhib, HIF activator, HSF-1 act, HSP90 refold inh)
Cc1noc(C)c1S(=O)(=O)Nc1ccc2c(c1)C(=O)N([C@@H](C)CO)C[C@H](C)[C@H](CN(C)S(=O)(=O)c1cccs1)OCCCC[C@@H](C)O2	none (no result: HSF1 inhib, HIF activator, HSF-1 act, HSP90 refold inh)
N#Cc1cnc(Nc2ccc(F)cc2)nc1N	HSF-1 act 72
C[C@H](CO)N1C[C@H](C)[C@@H](CN(C)C)Oc2ccc(NC(=O)Cn3cnnn3)cc2C1=O	none (no result: HSF1 inhib, HIF activator, HSF-1 act, HSP90 refold inh)
c1ccc(-c2ccncc2)nc1	none (no result: HSF1 inhib, HIF activator, HSF-1 act, HSP90 refold inh)
Cc1ccc(-n2c(C)cc(/C([O-])=C(/C(=S)Nc3ccc(F)c(Cl)c3)[n+]3ccccc3)c2C)cc1	none
CCCCOc1ccc(-c2nnc(-c3ccncc3)o2)cc1	none
COc1ccc(CCNC(=O)CSc2nc3cc(Cl)ccc3o2)cc1OC	HSF-1 act 66.1
CCC(=O)Nc1ccc2c(c1)C(=O)N(C)[C@@H]1CC[C@@H](CC(=O)NC3CCCC3)O[C@H]1CO2	none (no result: HSF1 inhib, HIF activator, HSF-1 act, HSP90 refold inh)
Cc1cc(C)n(Cc2ccc(C(=O)O)cc2)n1	none (no result: HSF1 inhib, HSF-1 act)
Cc1ccc(/C=C/C(=O)c2ccc([N+](=O)[O-])o2)cc1	none (no result: ARNT-TACC3 inh, HSP90 refold inh)
CCN(Cc1ccc2c(c1)OCO2)C(=O)/C=C/c1cccc(Br)c1	HSF1 inhib -74
O=C(Cc1ccc([N+](=O)[O-])cc1)OCc1c(F)cccc1Cl	HSF-1 act 56
Oc1ccccc1Nc1ccccn1	none
CCCC#Cc1cnc2c(c1)C(=O)N([C@@H](C)CO)C[C@H](C)[C@@H](CN(C)C)O2	none (no result: HSF1 inhib, HIF activator, HSF-1 act, HSP90 refold inh)
COc1ccc(NC(=O)N(C)C[C@@H]2Oc3c(NS(=O)(=O)c4ccc(F)cc4)cccc3C(=O)N([C@H](C)CO)C[C@H]2C)cc1	none (no result: HSF1 inhib, HIF activator, HSF-1 act, HSP90 refold inh)
CCn1c(Cn2nnc(-c3ccccc3)n2)nnc1SCC(=O)Nc1cccc(C)c1C	HSF-1 act 76
O=C(N=Nc1c(O)[nH]c2ccccc12)Nc1ccccc1	none (no result: HSF1 inhib, HIF activator, HSF-1 act, HSP90 refold inh)
CCOC(=O)c1cnc2c(-c3ccccc3)cnn2c1N	HSF-1 act 53
Cc1ccccc1CN1CCN(c2nc3ccccc3s2)CC1	HSF-1 act 81
CC(C)N1CCc2c(sc(NC(=O)c3ccc4ccccc4c3)c2C(N)=O)C1	HSF1 inhib -60
C[C@@H]1CN([C@@H](C)CO)C(=O)c2cc(NC(=O)C3CCCCC3)ccc2O[C@@H](C)CCCCO[C@@H]1CN(C)C(=O)Nc1cccc2ccccc12	none (no result: HSF1 inhib, HIF activator, HSF-1 act, HSP90 refold inh)
Cc1cc(-c2ccccc2)c2ccc(NC(=O)C(C)(C)C)nc2n1	HSF1 inhib -62
CC(C)CNC(=O)c1coc(=O)c(Br)c1	none
C[C@H](O)C#Cc1cnc2c(c1)C(=O)N([C@@H](C)CO)C[C@H](C)[C@@H](CN(C)CC1CCCC1)O2	none (no result: HSF1 inhib, HIF activator, HSF-1 act, HSP90 refold inh)
Cc1ccc(OC(=O)c2ccc(C)c(C)c2)cn1	HSF-1 act 54
C=CCNC(=S)NNC(=O)c1cccn(Cc2ccc(Cl)c(Cl)c2)c1=O	HSF-1 act 81.4
Cc1cc(/C=C2/C(=O)NN(c3ccccc3)C2=O)c(C)n1-c1cccc(O)c1	HSF1 inhib -63
O=[N+]([O-])c1ccccc1OCCCOc1cccc2cccnc12	HSF-1 act 55
O=C(C[C@H]1CC[C@H]2[C@@H](COC[C@@H](O)CN2S(=O)(=O)c2ccc(Oc3ccccc3)cc2)O1)NC1CCC1	none (no result: HSF1 inhib, HIF activator, HSF-1 act, HSP90 refold inh)
Cc1cc(C(=O)COC(=O)c2ccc(Cl)c(S(N)(=O)=O)c2)c(C)n1CC1CCCO1 (configuration not stated)	HSF1 inhib -56.7 (no result: HSP90 refold inh)

Assay outcomes deposited in PubChem BioAssay by several laboratories.
